Experimental data taken from PubChem BioAssay AID1159580 (chemical genetic matrix, 2015).
The campaign covered roughly 5,500 compounds. About 2,000 (36%) were called active. About 18% were inconclusive and are not listed. Cut-off read from the data, not from the text of the source: active = normalized growth mostly below about 0.91 (no sharp cut-off); inconclusive = no clear call, values can overlap the other calls; inactive = mostly above about 0.92. Some of the results follow.

Assay: chemical genetic growth profiling, strain panel (AID 1159580);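 note: tested at 20 µM; growth read once vehicle control cultures reached saturation at 30 °C; 1 = growth at the plate median or of vehicle wells; lower values mean less growth of the strain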
Conditions: growth OD

Measured: normalized growth

COc1ccc2c(c1)CCC1C2CC[C@@]2(C)C1CC[C@@H]2O (some centres not stated)
inactive: S. cerevisiae deletion strains, locus YKL068W, hits give low values 0.944 | S. cerevisiae deletion strains, locus YKR026C, strain gcn3, hits give low values 0.969 | S. cerevisiae deletion strains, locus YKR091W, strain srl3, hits give low values 0.968 | S. cerevisiae deletion strains, locus YLL041C, strain sdh2, hits give low values 0.973 | S. cerevisiae deletion strains, locus YLR102C, strain apc9, hits give low values 0.951 | S. cerevisiae deletion strains, locus YLR370C, strain arc18, hits give low values 0.959 | S. cerevisiae deletion strains, locus YLR371W, strain rom2, hits give low values 0.925 | S. cerevisiae deletion strains, locus YLR384C, strain iki3, hits give low values 1.02 | S. cerevisiae deletion strains, locus YML016C, strain PPZ1, hits give low values 0.977 | S. cerevisiae deletion strains, locus YML124C, strain tub3, hits give low values 0.934 | S. cerevisiae deletion strains, locus YMR125W, strain sto1, hits give low values 0.938 | S. cerevisiae deletion strains, locus YMR129W, hits give low values 0.961 | S. cerevisiae deletion strains, locus YMR231W, strain pep5, hits give low values 0.963 | S. cerevisiae deletion strains, locus YNL183C, strain NPR1, hits give low values 0.838 | S. cerevisiae deletion strains, locus YNL209W, strain ssb2, hits give low values 0.934 | S. cerevisiae deletion strains, locus YNL248C, strain rpa49, hits give low values 0.915 | S. cerevisiae deletion strains, locus YNL322C, strain KRE1 (second series), hits give low values 0.907 | S. cerevisiae deletion strains, locus YNR049C, strain mso1, hits give low values 0.984 | S. cerevisiae deletion strains, locus YOL012C, strain htz1 1.54 | S. cerevisiae deletion strains, locus YOR001W, strain rrp6, hits give low values 0.893 | S. cerevisiae deletion strains, locus YOR061W, strain CKA2, hits give low values 0.965 | S. cerevisiae deletion strains, locus YOR069W, strain VPS5, hits give low values 0.968 | S. cerevisiae deletion strains, locus YOR080W, strain dia2, hits give low values 0.98 | S. cerevisiae deletion strains, locus YOR231W, strain MKK1, hits give low values 0.883 | S. cerevisiae deletion strains, locus YOR270C, strain vph1, hits give low values 1.01 | S. cerevisiae deletion strains, locus YPL256C, strain CLN2, hits give low values 0.878 | S. cerevisiae deletion strains, locus YPR141C, strain kar3, hits give low values 0.967
active: S. cerevisiae deletion strains, locus YJR075W, strain HOC1, hits give low values 0.705 | S. cerevisiae deletion strains, locus YKL009W, strain mrt4, hits give low values 0.685 | S. cerevisiae deletion strains, locus YKL085W, strain MDH1 (second series), hits give low values 0.853 | S. cerevisiae deletion strains, locus YKL085W, strain MDH1, hits give low values 0.853 | S. cerevisiae deletion strains, locus YKL160W, strain elf1, hits give low values 0.829 | S. cerevisiae deletion strains, locus YKL190W, strain CNB1, hits give low values 0.843 | S. cerevisiae deletion strains, locus YKR001C, strain vps1, hits give low values 0.359 | S. cerevisiae deletion strains, locus YLL001W, strain dnm1, hits give low values 0.838 | S. cerevisiae deletion strains, locus YLL026W, hits give low values 0.902 | S. cerevisiae deletion strains, locus YLR027C, strain aat2, hits give low values 0.816 | S. cerevisiae deletion strains, locus YLR039C, strain RIC1, hits give low values 0.351 | S. cerevisiae deletion strains, locus YLR058C, strain SHM2, hits give low values 0.879 | S. cerevisiae deletion strains, locus YLR113W, strain HOG1, hits give low values 0.816 | S. cerevisiae deletion strains, locus YLR221C, strain rsa3, hits give low values 0.808 | S. cerevisiae deletion strains, locus YLR258W, strain gsy2, hits give low values 0.892 | S. cerevisiae deletion strains, locus YLR262C, strain YPT6 (second series), hits give low values 0.505 | S. cerevisiae deletion strains, locus YLR262C, strain YPT6, hits give low values 0.293 | S. cerevisiae deletion strains, locus YLR268W, strain sec22, hits give low values 0.818 | S. cerevisiae deletion strains, locus YLR320W, strain mms22, hits give low values 0.722 | S. cerevisiae deletion strains, locus YLR330W, strain CHS5, hits give low values 0.748 | S. cerevisiae deletion strains, locus YLR342W, strain FKS1 (second series), hits give low values 0.398 | S. cerevisiae deletion strains, locus YLR342W, strain FKS1, hits give low values 0.781 | S. cerevisiae deletion strains, locus YLR357W, strain rsc2, hits give low values 0.852 | S. cerevisiae deletion strains, locus YLR418C, strain cdc73, hits give low values 0.381 | S. cerevisiae deletion strains, locus YML032C, strain rad52, hits give low values 0.696 | S. cerevisiae deletion strains, locus YML120C, strain ndi1, hits give low values 0.896 | S. cerevisiae deletion strains, locus YMR058W, strain fet3, hits give low values 0.872 | S. cerevisiae deletion strains, locus YMR078C, strain ctf18, hits give low values 0.867 | S. cerevisiae deletion strains, locus YMR205C, strain PFK2, hits give low values 0.697 | S. cerevisiae deletion strains, locus YMR223W, strain ubp8, hits give low values 0.728 | S. cerevisiae deletion strains, locus YMR263W, strain SAP30, hits give low values 0.785 | S. cerevisiae deletion strains, locus YMR307W, strain GAS1, hits give low values 0.237 | S. cerevisiae deletion strains, locus YNL067W, strain RPL9B, hits give low values 0.791 | S. cerevisiae deletion strains, locus YNL071W, strain lat1, hits give low values 0.468 | S. cerevisiae deletion strains, locus YNL128W, strain TEP1, hits give low values 0.78 | S. cerevisiae deletion strains, locus YNL153C, strain GIM3, hits give low values 0.838 | S. cerevisiae deletion strains, locus YNL233W, strain BNI4, hits give low values 0.584 | S. cerevisiae deletion strains, locus YNL250W, strain rad50, hits give low values 0.85 | S. cerevisiae deletion strains, locus YNL271C, strain bni1, hits give low values 0.8 | S. cerevisiae deletion strains, locus YNL298W, strain CLA4, hits give low values 0.548 | S. cerevisiae deletion strains, locus YNL307C, strain MCK1, hits give low values 0.266 | S. cerevisiae deletion strains, locus YNL322C, strain KRE1, hits give low values 0.87 | S. cerevisiae deletion strains, locus YNR052C, strain pop2, hits give low values 0.738 | S. cerevisiae deletion strains, locus YOL006C, strain TOP1, hits give low values 0.477 | S. cerevisiae deletion strains, locus YOL147C, strain pex11, hits give low values 0.695 | S. cerevisiae deletion strains, locus YOR070C, strain gyp1, hits give low values 0.873 | S. cerevisiae deletion strains, locus YOR083W, strain WHI5, hits give low values 0.825 | S. cerevisiae deletion strains, locus YOR106W, strain vam3, hits give low values 0.738 | S. cerevisiae deletion strains, locus YOR136W, strain idh2, hits give low values 0.853 | S. cerevisiae deletion strains, locus YOR144C, strain elg1, hits give low values 0.898 | S. cerevisiae deletion strains, locus YOR184W, strain ser1, hits give low values 0.458 | S. cerevisiae deletion strains, locus YOR265W, strain rbl2, hits give low values 0.912 | S. cerevisiae deletion strains, locus YOR290C, strain snf2, hits give low values 0.761 | S. cerevisiae deletion strains, locus YOR316C, strain cot1, hits give low values 0.85 | S. cerevisiae deletion strains, locus YPL051W, strain arl3, hits give low values 0.83 | S. cerevisiae deletion strains, locus YPL055C, strain LGE1, hits give low values 0.53 | S. cerevisiae deletion strains, locus YPL078C, strain atp4, hits give low values 0.791 | S. cerevisiae deletion strains, locus YPL106C, strain sse1, hits give low values 0.837 | S. cerevisiae deletion strains, locus YPL240C, strain hsp82, hits give low values 0.892 | S. cerevisiae deletion strains, locus YPL241C, strain CIN2, hits give low values 0.893 | S. cerevisiae deletion strains, locus YPR119W, strain clb2, hits give low values 0.917 | S. cerevisiae deletion strains, locus YPR163C, strain tif3, hits give low values 0.657 | S. cerevisiae deletion strains, locus YPR167C, strain met16, hits give low values 0.85 | S. cerevisiae deletion strains, strain wtn01, hits give low values 0.731 | S. cerevisiae strains, strain wild type, hits give low values 0.785
